Screens deposited in PubChem by National Center for Advancing Translational Sciences (NCATS).
Most compounds without a hit are left out; they make up all but 12% or so of the library.
NS1 function inh = influenza NS1 inhibition; Potency, µM (series often up to 46.1 µM), for inactives: top-dose activity, positive = more growth; AID 2326; hit rate 0.4% among 270,000; calls by dose curve; also: actives are rising curves; nearly all actives have a fitted effect of over 50% in size
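S. cerevisiae expressing influenza A NS1, grown in glucose, washed, then diluted 1:100 into pH 6.0 -URA galactose medium with 23 nl compound. Growth recovery read as OD600; NS1-free strain serves as control.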
AMA1 RON2 block = AMA1-RON2 (P. falciparum) interaction inhibition; hit rate 0.2% among 360,000; AID 720542; Potency, µM (top dose mostly 58.2 µM), for the others: at the top dose activity change, negative = inhibition, most hits filed as inhibitors; AlphaScreen AMA1-biotinylated RON2 peptide binding;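 also: 0% = vehicle wells and -100% = peptide control; nearly all actives have a fitted effect of over 45% in size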
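AMA1 (3D7) with his tag at 25 nM final met compounds first, then biotinylated RON2 peptide at 25 nM; detection used donor plus acceptor beads, 10 µg/mL apiece, read by AlphaScreen after 30 min at room temperature.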
SARS PLP yeast = blocks SARS-CoV papain-like protease in a yeast assay. S. cerevisiae expressing SARS-CoV PLpro, growth rescue. Potency, µM (top dose mostly 32.9 µM), without a hit: top-dose activity, positive = growth rescue, usual class: activators. hit rate 0.19% among 330,000. AID 485353; calls by dose curve; also: 0% is about no effect; nearly all actives have a fitted effect of over 55% in size
Pf growth 48h = P. falciparum growth inhibition at 48 hours (one generation). P. falciparum luciferase growth in erythrocytes, 48 h. Potency, µM (doses to about 28.7 µM), inactives show at the top dose activity change, negative = inhibition, actives largely listed as inhibitors. hit rate 5.9% among 310,000. AID 504832; also: % is scaled to controls: 0 for no effect and ±100 for the full control effect
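Erythrocytes infected with P. falciparum carrying an integrated firefly luciferase reporter (2% hematocrit, 0.1% parasitemia final) were exposed to compounds in RPMI 1640 with 0.5% Albumax at 37 C, 5% CO2. Growth inhibition was scored as reduced luminescence.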
HCV inhibitor = blocks hepatitis C virus; Huh7.5.1 HCVcc-Cre infection, luciferase reporter, 44 h; Potency, µM (titrated, usually from 41.8 µM), without a hit: at the top dose activity change, negative = inhibition, hits mostly inhibitors; hit rate 3.4% among 340,000; also: % is scaled to controls: 0 for no effect and ±100 for the full control effect
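Infectious HCVcc-Cre (~0.5 moi) was added to cells just after compound, with cells seeded 4 h earlier at 1,000 per well. Luciferase activity after 44 h culture reported infection; substrate was incubated 15 min at room temperature before reading.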
Pf growth 96h = P. falciparum growth inhibition at 96 hour, primary screen for plastid delayed-death inhibitors; hit rate 6.9% among 320,000; P. falciparum luciferase reporter growth, 96 h; Potency, µM (series often up to 28.7 µM), for inactives: at the top dose activity change, negative = inhibition, hits mostly inhibitors; AID 504834; also: % is scaled to controls: 0 for no effect and ±100 for the full control effect
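Parasite growth measured via integrated firefly luciferase reporter in P. falciparum. Infected erythrocytes at 2% hematocrit, 0.05% parasitemia final were treated 96 hours at 37 C under 5% CO2, and luminescence was read.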
An asterisk follows results filed as active; i = inactive; ? = inconclusive; . = no result given; [ ] = remark or other dose. Unless noted, calls follow the shape of the dose curve; as a rule, active = well fitted curve in the direction sought with a large enough effect; inconclusive = small, poorly fitted or top-dose-only effect, or another doubt; inactive = no such curve, though single readings can be large; an effect the other way counts as inactive or inconclusive. Potency is read from the fitted curve at half-maximal effect.

SMILES	NS1 function inh	AMA1 RON2 block	SARS PLP yeast	Pf growth 48h	HCV inhibitor	Pf growth 96h
CCOc1cc(C(=S)N2CCOCC2)ccc1OS(=O)(=O)c1ccc(NC(C)=O)cc1	-11%	-1%	-2%	0%	7.1µM*	-24%
CNc1ccc(Cl)cc1S(=O)(=O)c1ccccc1[N+](=O)[O-]	.	-25%	.	.	.	.
CN(CC1CCOCC1)C(=O)CC1C(=O)NCCN1Cc1ccc(F)c(F)c1 (stereo unspecified)	5%	-2%	1%	?	18%	?
Cc1cc(C(=O)CSc2nnc(-c3ccc(F)cc3)o2)c(C)n1CC1CCCO1 (stereo unspecified)	5%	-4%	2%	-6%	5%	13µM*
N#CC1=C(N)OC2=C(CN(Cc3ccccc3)C/C2=C\c2cccnc2)C1c1cccnc1 (stereo unspecified)	8%	2%	0%	?	3%	22%
Clc1cccc(Cl)c1-c1noc(CN2CCOCC2)n1	3%	8%	0%	10µM*	16%	?
Cc1onc(-c2ccccc2Cl)c1C(=O)O/N=C(\N)c1ccc([N+](=O)[O-])o1	-8%	-6%	-7%	3.7µM*	?	15µM*
COc1cccc(C2C([N+](=O)[O-])=C(N)Oc3cc(C)oc(=O)c32)c1 (stereo unspecified)	4%	10%	0%	1%	-1%	1%
CCOc1ccc(CCNC(=O)CCC(=O)c2cccs2)cc1OCC	.	4%	0%	.	-11%	.
O=C(N/N=C/c1cn(-c2ccccc2)nc1-c1ccccc1)c1ccco1	3%	-4%	-1%	3.3µM*	?	37%
CC(C)(C)OC(=O)NCCCC[C@H](NC(=O)c1nc[nH]c1C(=O)NCc1ccccc1)C(=O)OC(C)(C)C	11%	117%	0%	?	-4%[8.37 µM]	?
COc1ccc(CCNC(=S)Nc2ccc(S(=O)(=O)Nc3ncccn3)cc2)cc1OC	1%	-10%	2%	-4%	8%	-14%
Cc1cnc(NC(=O)c2cccc(S(=O)(=O)N3CC(C)OC(C)C3)c2)s1 (stereo unspecified)	.	77%	3%	?	11µM*	13µM*
CC(=O)c1ccccc1OCC(O)CN1CCN(CCN2C(=O)c3cccc4cccc(c34)C2=O)CC1 (stereo unspecified)	-3%	-7%	0%	?	10µM*	10%
C=CCn1c(=O)/c(=C2/Sc3ccccc3N2CC)s/c1=C1/C(=O)NN=C1C	2%	.	0%	15µM*	.	89%
O=C(O)c1cc(-c2ccccc2)c(N2CCOCC2)s1	0%	0%	8%	.	-3%	110%
CCC(Oc1ccccc1)C(=O)Nc1ccccc1N1CCCCC1 (stereo unspecified)	-11%	5%	-2%	-11%	?	89%
CS(=O)(=O)N(Cc1ccccc1Cl)c1ccc(C(=O)NCc2ccccn2)cc1	-12%	53%	14%	?	9%	10µM*
CCOC(=O)CSc1n[nH]c(NC(=O)NC(C)C)n1	5%	9%	0%	3%	16%	9%
CCn1c2ccccc2c2cc(NC(=O)C3CCN(S(=O)(=O)c4cccs4)CC3)ccc21	-2%	0%	1%	.	4µM*	12%
Cn1nc(NC(=O)CC23CC4CC(CC(C4)C2)C3)c2c(F)cccc21	-4%	13%	3%	?	20%	?
CC(=O)N(Cc1ccc(F)cc1)c1cccc(C)c1C	1%	24%	14%	-8%	23%	0%
O=C(NCc1ccco1)c1ccc(C(=O)NCc2ccco2)cc1	.	-3%	.	.	18%	.
Cn1c(N)c(C(=O)CSc2nnc(NC3CCCCC3)s2)c(=O)n(C)c1=O	.	0%	-1%	?	-4%	1.3µM*
Cc1ccc(NS(=O)(=O)c2ccc3c(c2)C(=O)c2ccccc2C3=O)c(C)c1	-2%	-11%[11.6 µM]	15%	-12%	?	?
SMILES	NS1 function inh	AMA1 RON2 block	SARS PLP yeast	Pf growth 48h	HCV inhibitor	Pf growth 96h
C[C@@H]1COC(=O)[C@@H](NC(=O)OCC2c3ccccc3-c3ccccc32)C/C=C\C[C@@H](CC(=O)N(CCO)Cc2ccccc2)C(=O)N1	.	-11%	1%	.	?	.
OCC1CCCCN1CCNCc1cn[nH]c1-c1cccc2ccccc12 (stereo unspecified)	-2%	55%	1%	0%	-9%	4%
Cn1c(SCc2ccc(Cl)cc2)nnc1-c1ccc2nonc2c1	-1%	-10%	-1%	-19%	13%	-1%
CC(C)Oc1ccc(-c2nc(NCC3CCCO3)c3ccccc3n2)cc1 (stereo unspecified)	-5%	1%	-3%	?	11µM*	?
COc1ccc(/C=N/NC(=S)NCCc2ccccc2)cc1	3%	82%	8%	?	-17%	?
N#Cc1ccc(CN2CCN(C(=O)c3ccc(S(=O)(=O)N4CCCCCC4)cc3)CC2)cc1	.	-1%	17%	13µM*	7.9µM*	?
COc1ccc(N(CC(=O)NCc2ccco2)S(=O)(=O)c2ccccc2)cc1	0%	-13%	1%	-11%	2%	6.6µM*
CCc1nc2ccc(C)cc2c(C(=O)NC2CCCCC2C)c1C (stereo unspecified)	-14%	-5%	1%	-14%	-10%	?
COc1ccc(N(CC(=O)N/N=C/c2ccco2)S(=O)(=O)c2ccccc2)cc1	-11%	-2%	-6%	-2%	3%	1%
O=[N+]([O-])c1cccc(N=Nc2ccc(O)cc2O)c1	.	-6%	.	.	1.8µM*	.
O=C(Nc1ccccc1)N1CCC(c2nc(-c3ccc(S(=O)(=O)N4CCOCC4)cc3)no2)CC1	-1%	-6%	0%	?	10µM*	8.3µM*
Cc1cc(O)cc(O)c1-c1onc(C(F)(F)F)c1-c1cscn1	-8%	-2%	-4%	3%	?	56%
O=C(N/N=C/c1ccccc1Cl)c1[nH]c2ccc(Br)cc2c1-c1ccccc1	-2%	49%	15%	4%	4µM*	?
C=CCn1c(CNC(=O)c2ccccc2F)nnc1SCc1nc2ccccc2c(=O)[nH]1	.	0%	-3%	4%	17%	28%
COc1ccccc1OCCNC(=O)CN(c1cccc(C)c1)S(=O)(=O)c1ccccc1	-20%	-12%	6%	15µM*	-25%	-24%
Cc1ccc(/C(N)=N/OC(=O)c2ccc3ccccc3c2)cc1	-32%	-6%	-14%	?	?	-20%
Cn1nnnc1SCC(=O)Nc1cc(S(=O)(=O)N2CCCCC2)ccc1Cl	.	?	5%	.	3%	.
Cc1ccc(CSC2=Nc3ccccc3C3=NC(CCC(=O)NCc4ccco4)C(=O)N23)cc1 (stereo unspecified)	3%	-12%	-7%	?	6%	24%
CCc1ccc(N2C(=O)CN(Cc3cc(OC)c(OC)c(OC)c3)C2=S)cc1	19%	0%	4%	4%	?	-19%
COc1ccc(CCN(Cc2cc3cccc(C)c3[nH]c2=O)C(=O)NC2CCCCC2)cc1OC	1%	-6%	12%	.	6%	2.9µM*
